Data as given in PubChem BioAssay (NCATS).
Records with an inconclusive call do not appear. Active and inactive are the calls of the source. Unless noted, the call rests on the fitted dose curve; in most records, active means well fitted curve in the direction sought with a large enough effect; inconclusive means small, poorly fitted or top-dose-only effect, or another doubt; inactive means no such curve, though single readings can be large; an effect the other way counts as inactive or inconclusive.

Tests used:
[1] = target: DNA repair nuclease/redox regulator APEX1 (Homo sapiens) (UniProt P27695); assay: qHTS Validation Assay for Inhibitors of the Human Apurinic/apyrimidinic Endonuclease 1 (APE1) (AID 1705;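 further: TAMRA fluorescence gain over two minutes as APE1 cuts a quenched THF abasic duplex; on the % scale 0 is the no-effect control and ±100 the full control effect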)
Sequence of DNA repair nuclease/redox regulator APEX1 (Homo sapiens) (P27695 whole entry, looked up): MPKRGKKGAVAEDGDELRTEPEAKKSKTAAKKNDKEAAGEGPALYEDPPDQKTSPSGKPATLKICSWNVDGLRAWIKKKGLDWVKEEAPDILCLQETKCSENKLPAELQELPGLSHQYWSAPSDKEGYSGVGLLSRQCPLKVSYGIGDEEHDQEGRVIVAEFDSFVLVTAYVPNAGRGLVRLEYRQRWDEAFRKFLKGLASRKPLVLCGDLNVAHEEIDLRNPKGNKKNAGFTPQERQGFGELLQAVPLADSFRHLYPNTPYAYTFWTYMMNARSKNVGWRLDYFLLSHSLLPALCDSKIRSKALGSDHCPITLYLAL
Summary of the method: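 qHTS, 1536-well. APE1 + cpd 15 min RT → 50 nM TAMRA/BHQ-2 THF-abasic dsDNA substrate → kinetic fluorescence, 3 reads/60 s; delta(read3−read1) = reaction progress. No-enzyme buffer = negative control.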

[2] = Counterscreen for APE1 Inhibitors: Fluorescent Dye Displacement Validation Assay (AID 1707);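 further: plate controls were ThO with dsDNA and no compound for no effect and ThO without dsDNA for full effect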
Summary of the method: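 Reaction mixture of 250 nM Thiazole Orange and 50 nM double-stranded abasic-site DNA was dispensed, compounds were pin-transferred, and fluorescence was read at endpoint (480 nm ex, 540 nm em). Reduced fluorescence indicated dye displacement by DNA binding.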

[3] = qHTS for differential inhibitors of proliferation of Plasmodium falciparum line 7G8 (AID 1815);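 further: parasite growth measured after three days of incubation; plate controls were vehicle wells for no effect and reference inhibitor wells for full effect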
[4] = qHTS for differential inhibitors of proliferation of Plasmodium falciparum line GB4 (AID 1816); conditions: Potency: Plasmodium falciparum GB4 proliferation inhibition;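 further: parasite growth measured after 72 h incubation; 0% = vehicle DMSO and -100% = reference inhibitor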
[5] = qHTS for differential inhibitors of proliferation of Plasmodium falciparum line 3D7 (AID 1876);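 further: parasite growth measured after three days of culture; 0% = vehicle wells and -100% = reference inhibitor wells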
[6] = qHTS for differential inhibitors of proliferation of Plasmodium falciparum line D10 (AID 1877);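 further: parasites grown with compound for 72 h before DNA staining; plate controls were vehicle wells for no effect and reference inhibitor wells for full effect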
[7] = qHTS for differential inhibitors of proliferation of Plasmodium falciparum line Dd2 (AID 1882); conditions: Potency: Plasmodium falciparum Dd2 proliferation inhibition;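 further: plate controls were DMSO vehicle for no effect and 0.29 µM artemisinin for full effect; nearly all actives have a fitted effect of over 65% in size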
Summary of the method: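 RBC culture, 0.3% parasitemia / 2.5% Hct final; cpd added by pin tool in DMSO; 72 h, 37 C, 5% CO2; lysis buffer + SYBR Green I, o/n RT dark; FI 485/535; norm. to artemisinin 0.29 uM and DMSO.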

[8] = qHTS for differential inhibitors of proliferation of Plasmodium falciparum line W2 (AID 1883); conditions: Potency: Plasmodium falciparum W2 proliferation inhibition;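 further: parasites grown with compound for 72 h before lysis and staining; 0% = vehicle wells and -100% = control inhibitor wells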
[9] = qHTS for differential inhibitors of proliferation of Plasmodium falciparum line HB3 (AID 1886); conditions: Potency: Plasmodium falciparum HB3 proliferation inhibition;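 further: parasites grown with compound for 72 h before SYBR Green readout; plate controls were vehicle for no effect and reference inhibitor for full effect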
[10] = target: Ferritin light chain (Equus caballus) (UniProt P02791); assay: qHTS Validation Assay for Identification of Novel General Anesthetics (AID 2323); further: on the % scale 0 is the no-effect control and ±100 the full control effect
Sequence of Ferritin light chain (Equus caballus) (P02791 2-175 limits assumed): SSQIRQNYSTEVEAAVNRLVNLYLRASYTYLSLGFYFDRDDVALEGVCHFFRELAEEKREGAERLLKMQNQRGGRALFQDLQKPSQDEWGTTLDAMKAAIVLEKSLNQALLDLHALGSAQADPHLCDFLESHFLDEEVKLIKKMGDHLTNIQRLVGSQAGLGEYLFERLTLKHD
Summary of the method: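 Fluorescence at 535 nm (excitation 380 nm) reported loss of 1-AMA binding to horse-spleen apoferritin (10 uM) in PBS with 50% saturated 1-aminoanthracene, after 10 min room-temperature incubation with compound; values from Hill fits of normalized response.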

[11] = target: ATP-dependent DNA helicase Q1 (Homo sapiens) (UniProt P46063); assay: qHTS Validation Assay for Inhibitors of RecQ-Like Dna Helicase 1 (RECQ1) (AID 2353);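 further: plate controls were DMSO vehicle for no effect and enzyme-free control for full effect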
Sequence of ATP-dependent DNA helicase Q1 (Homo sapiens) (P46063 whole entry, looked up): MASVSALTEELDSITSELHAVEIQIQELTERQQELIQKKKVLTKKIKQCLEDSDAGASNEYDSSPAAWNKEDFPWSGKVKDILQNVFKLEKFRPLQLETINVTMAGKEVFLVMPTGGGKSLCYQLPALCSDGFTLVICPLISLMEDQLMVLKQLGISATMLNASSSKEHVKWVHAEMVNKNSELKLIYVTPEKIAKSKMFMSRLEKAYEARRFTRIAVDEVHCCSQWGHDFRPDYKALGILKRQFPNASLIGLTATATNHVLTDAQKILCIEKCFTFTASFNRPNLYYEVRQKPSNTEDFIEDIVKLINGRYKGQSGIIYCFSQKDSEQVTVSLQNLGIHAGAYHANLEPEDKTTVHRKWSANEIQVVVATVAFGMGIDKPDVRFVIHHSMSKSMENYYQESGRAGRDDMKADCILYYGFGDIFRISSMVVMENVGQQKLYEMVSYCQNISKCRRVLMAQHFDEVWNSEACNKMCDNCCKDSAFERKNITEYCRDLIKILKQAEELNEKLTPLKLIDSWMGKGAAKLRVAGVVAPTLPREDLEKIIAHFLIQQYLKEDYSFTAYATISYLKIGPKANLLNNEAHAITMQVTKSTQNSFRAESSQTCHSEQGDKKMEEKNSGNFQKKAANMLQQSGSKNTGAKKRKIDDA
Summary of the method: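 RECQ1T1 50 nM; forked duplex (20 bp + 30-nt ss tails) 200 nM, ATP 2 mM final; pH 8.0, 2 mM MgCl2, 2.5 ug/ml poly(dI-dC); 15 min compound preincubation; discontinuous kinetic read over 2 h at RT.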

[12] = Validation screen for inhibitors of Lassa infection (AID 463096; calls by dose curve; further: on the % scale 0 is the no-effect control and ±100 the full control effect)
[13] = Validation screen for small molecules that induce DNA re-replication in MCF 10A normal breast cells (AID 463097); further: 0% is about no effect; nearly all actives have a fitted effect of over 60% in size
Summary of the method: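 Image-based qHTS: normal breast cells are incubated with compound for 48 hr, stained with Hoechst, and scanned for total nuclear fluorescence. Compounds raising the fraction of nuclei with elevated DNA content count as re-replication inducers.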

[14] = Quantitative high throughput screen for delayed death inhibitors of the malarial parasite plastid, 48 hour incubation (AID 488752); further: on the % scale 0 is the no-effect control and ±100 the full control effect; nearly all actives have a fitted effect of over 65% in size
Summary of the method: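 Luciferase-expressing P. falciparum in RBCs, 2% Hct, 0.1% parasitemia final; RPMI 1640 + 0.5% Albumax; 48 h, 37 C, 5% CO2; luminescence readout, signal drop = growth inhibition.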

[15] = target: M-phase phosphoprotein 8 (Homo sapiens) (UniProt Q99549); assay: qHTS Validation Assay for Inhibitors for MPP8 Chromodomain Interactions with Methylated Histone Tails (AID 488949);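 further: 50 nM MPP8 with 50 nM peptide preformed then compounds added for 30 min; AlphaScreen signal from MPP8 chromodomain bound to biotinylated H3K9me3 peptide; top concentration of the series differs between compounds; on the % scale 0 is the no-effect control and ±100 the full control effect; nearly all actives have a fitted effect of over 55% in size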
Sequence of M-phase phosphoprotein 8 (Homo sapiens) (Q99549 whole entry, looked up): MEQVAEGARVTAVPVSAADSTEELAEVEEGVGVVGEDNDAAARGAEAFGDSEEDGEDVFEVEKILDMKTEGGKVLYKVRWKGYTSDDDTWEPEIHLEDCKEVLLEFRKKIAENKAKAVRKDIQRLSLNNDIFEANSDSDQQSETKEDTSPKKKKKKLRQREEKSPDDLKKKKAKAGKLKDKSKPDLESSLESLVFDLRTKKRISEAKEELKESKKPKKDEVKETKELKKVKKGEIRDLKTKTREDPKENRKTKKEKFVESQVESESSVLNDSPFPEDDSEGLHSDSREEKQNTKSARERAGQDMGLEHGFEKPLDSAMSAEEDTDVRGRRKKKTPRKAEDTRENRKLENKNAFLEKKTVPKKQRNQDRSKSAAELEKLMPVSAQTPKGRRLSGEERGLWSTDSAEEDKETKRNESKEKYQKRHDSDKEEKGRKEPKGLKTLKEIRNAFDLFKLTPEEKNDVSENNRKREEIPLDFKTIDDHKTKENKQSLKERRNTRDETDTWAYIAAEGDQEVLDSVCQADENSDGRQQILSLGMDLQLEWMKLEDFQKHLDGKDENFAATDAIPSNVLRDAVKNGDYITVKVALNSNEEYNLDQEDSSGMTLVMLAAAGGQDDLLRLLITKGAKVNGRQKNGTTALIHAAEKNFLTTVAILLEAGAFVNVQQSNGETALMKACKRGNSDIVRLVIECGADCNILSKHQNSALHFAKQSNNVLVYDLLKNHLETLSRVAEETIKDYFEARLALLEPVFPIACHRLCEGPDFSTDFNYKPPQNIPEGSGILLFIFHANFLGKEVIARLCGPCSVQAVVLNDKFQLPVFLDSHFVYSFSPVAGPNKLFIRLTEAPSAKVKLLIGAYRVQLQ
Summary of the method: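 50 nM MPP8 + 50 nM b-H3K9me3 peptide, PBS pH 7.4/0.01% Tween-20, 30 min RT; + cpd 30 min RT; + AlphaScreen donor/Ni-chelate acceptor beads 10 ug/mL final, 30 min dark; luminescence read.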

[16] = target: Thyrotropin receptor (Homo sapiens) (UniProt P16473); assay: qHTS Assay for Antagonists of the Thyroid Stimulating Hormone Receptor (AID 488980); further: 0% is about no effect
Sequence of Thyrotropin receptor (Homo sapiens) (P16473 whole entry, looked up): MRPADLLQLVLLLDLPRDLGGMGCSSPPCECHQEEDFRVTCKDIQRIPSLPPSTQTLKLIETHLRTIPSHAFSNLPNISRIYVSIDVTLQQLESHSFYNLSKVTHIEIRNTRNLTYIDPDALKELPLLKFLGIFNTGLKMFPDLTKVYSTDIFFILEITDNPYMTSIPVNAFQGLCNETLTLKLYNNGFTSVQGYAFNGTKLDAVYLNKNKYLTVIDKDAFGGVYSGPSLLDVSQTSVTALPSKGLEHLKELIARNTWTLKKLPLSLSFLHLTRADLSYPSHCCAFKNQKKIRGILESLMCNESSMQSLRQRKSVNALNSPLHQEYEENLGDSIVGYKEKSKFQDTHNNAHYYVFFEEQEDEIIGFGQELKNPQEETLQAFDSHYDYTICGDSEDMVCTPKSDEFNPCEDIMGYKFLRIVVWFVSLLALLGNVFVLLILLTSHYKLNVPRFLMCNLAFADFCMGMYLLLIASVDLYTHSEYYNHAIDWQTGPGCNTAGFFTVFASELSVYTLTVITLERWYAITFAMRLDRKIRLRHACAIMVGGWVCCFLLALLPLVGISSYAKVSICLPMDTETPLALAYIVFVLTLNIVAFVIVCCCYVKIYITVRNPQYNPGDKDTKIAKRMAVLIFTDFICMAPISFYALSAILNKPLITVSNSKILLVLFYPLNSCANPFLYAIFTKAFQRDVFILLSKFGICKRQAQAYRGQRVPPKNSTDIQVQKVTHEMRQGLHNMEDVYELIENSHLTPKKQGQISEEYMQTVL
Summary of the method: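 Readout is cAMP by HTRF competition between cellular cAMP and cAMP-d2 for a cryptate-labelled antibody. Antagonism was assessed in TSHR-transfected HEK293 cells stimulated with 4 nM TSH (EC80, final) in the presence of RO 20-1724.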

[17] = target: ATP-dependent 6-phosphofructokinase (Trypanosoma brucei brucei) (UniProt O15648); assay: qHTS Assay to Find Inhibitors of T. brucei phosphofructokinase: hit validation (AID 492961);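 further: luminescence reports ADP formed as PFK phosphorylates fructose-6-phosphate with ATP; on the % scale 0 is the no-effect control and ±100 the full control effect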
Summary of the method: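 Compounds titrated; %activity normalized to 0x and 1x enzyme controls, curve-fitted. Readout: ADP-Glo luminescence after 45 min room-temperature reaction of 1.25 nM PFK, 0.1 mM ATP, 0.5 mM F6P, pH 8.0.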

[18] = target: Thyrotropin-releasing hormone receptor (Homo sapiens) (UniProt P34981); assay: qHTS for Small Molecule Agonists and Allosteric Enhancers of Human TRH Receptor: Validation Screen for Agonists (AID 493127;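 active means calcium activation more than 3 SD above the typical response in the agonist read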;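 further: intracellular calcium rise by fluo-8 fluorescence before TRH EC20 addition; 0% is about no effect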); conditions: TRH receptor agonist cell assay; at 2 µM; active compounds read high
Sequence of Thyrotropin-releasing hormone receptor (Homo sapiens) (P34981 whole entry, looked up): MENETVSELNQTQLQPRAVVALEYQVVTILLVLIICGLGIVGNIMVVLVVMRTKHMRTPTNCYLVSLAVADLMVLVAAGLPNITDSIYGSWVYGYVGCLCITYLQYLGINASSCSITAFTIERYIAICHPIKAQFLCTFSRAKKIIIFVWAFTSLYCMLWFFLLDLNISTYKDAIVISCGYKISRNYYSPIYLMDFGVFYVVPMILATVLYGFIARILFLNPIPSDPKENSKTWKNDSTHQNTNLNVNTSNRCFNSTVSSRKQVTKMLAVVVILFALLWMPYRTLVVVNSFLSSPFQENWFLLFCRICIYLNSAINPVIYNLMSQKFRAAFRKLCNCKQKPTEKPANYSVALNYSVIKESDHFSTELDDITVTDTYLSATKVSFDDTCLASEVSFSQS
Summary of the method: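 Read-out: intracellular calcium release measured kinetically by FDSS (fluo-8, ex 480/em 530 nm), 1 reading/s after a 10-cycle baseline. TRHR cells, 2000/well, cultured 18 h at 33.5C, dye-loaded at room temp. Compound-evoked positive calcium signal flags agonists.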

[19] = target: Galactokinase (Homo sapiens) (UniProt P51570); assay: qHTS Validation Assay for Inhibitors of Human Galactokinase (GALK) (AID 493189); further: 0% is about no effect
Sequence of Galactokinase (Homo sapiens) (P51570 whole entry, looked up): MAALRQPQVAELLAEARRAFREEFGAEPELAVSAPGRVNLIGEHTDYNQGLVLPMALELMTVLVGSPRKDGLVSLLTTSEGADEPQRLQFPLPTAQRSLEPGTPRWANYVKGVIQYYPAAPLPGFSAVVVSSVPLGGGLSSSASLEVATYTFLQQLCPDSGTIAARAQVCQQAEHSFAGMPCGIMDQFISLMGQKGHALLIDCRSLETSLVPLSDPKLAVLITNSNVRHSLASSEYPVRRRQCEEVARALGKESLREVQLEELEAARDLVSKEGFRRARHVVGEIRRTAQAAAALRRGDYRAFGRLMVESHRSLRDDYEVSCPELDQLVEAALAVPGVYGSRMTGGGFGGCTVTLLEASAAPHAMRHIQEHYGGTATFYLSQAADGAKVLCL
Summary of the method: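 5 nM GALK / 100 uM galactose / 35 uM ATP, 20 mM HEPES pH8.0, 5 mM MgCl2, 60 mM NaCl, 1 mM DTT, 0.01% BSA (final). RT 1 h; Kinase-Glo Plus luminescence.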

[20] = Validation screen for small molecules that induce DNA re-replication in SW480 colon adenocarcinoma cells (AID 504364); further: 0% is about no effect
Summary of the method: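 Read-out: total Hoechst intensity of nuclei by fluorescence scanning imager; hits raise the fraction of nuclei with elevated DNA content. Cells received compound for 48 hr at 37 C before a 40 min stain.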

[21] = target: Ubiquitin carboxyl-terminal hydrolase 1 (Homo sapiens) (UniProt O94782); assay: Inhibitors of USP1/UAF1: Pilot qHTS (AID 504865);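 further: rhodamine fluorescence freed from ubiquitin-rhodamine substrate followed over time; top concentration of the series differs between compounds; on the % scale 0 is the no-effect control and ±100 the full control effect; nearly all actives have a fitted effect of over 35% in size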
Sequence of Ubiquitin carboxyl-terminal hydrolase 1 (Homo sapiens) (O94782 whole entry, looked up): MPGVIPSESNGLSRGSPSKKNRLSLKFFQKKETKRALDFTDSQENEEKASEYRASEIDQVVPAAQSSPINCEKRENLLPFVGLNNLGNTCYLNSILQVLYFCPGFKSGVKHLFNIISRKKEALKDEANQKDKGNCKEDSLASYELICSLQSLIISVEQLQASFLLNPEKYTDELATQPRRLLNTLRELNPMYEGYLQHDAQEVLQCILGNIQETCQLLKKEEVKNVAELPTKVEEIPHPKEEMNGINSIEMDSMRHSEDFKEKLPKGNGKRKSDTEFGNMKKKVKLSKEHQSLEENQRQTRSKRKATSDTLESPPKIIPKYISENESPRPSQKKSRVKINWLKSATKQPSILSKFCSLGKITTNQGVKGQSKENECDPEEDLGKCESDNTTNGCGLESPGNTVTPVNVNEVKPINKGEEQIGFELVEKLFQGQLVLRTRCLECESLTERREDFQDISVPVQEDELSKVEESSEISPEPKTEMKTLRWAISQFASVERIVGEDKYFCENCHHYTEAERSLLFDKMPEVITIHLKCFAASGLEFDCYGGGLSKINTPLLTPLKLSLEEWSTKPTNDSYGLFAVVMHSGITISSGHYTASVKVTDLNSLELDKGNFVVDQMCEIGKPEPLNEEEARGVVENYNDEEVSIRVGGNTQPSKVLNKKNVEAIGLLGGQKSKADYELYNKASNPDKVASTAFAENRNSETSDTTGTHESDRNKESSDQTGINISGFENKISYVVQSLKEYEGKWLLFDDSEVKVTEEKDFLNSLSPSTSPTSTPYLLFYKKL
Summary of the method: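 In 50mM HEPES pH 7.8 containing 0.5mM EDTA, 1mM TCEP, 0.1 mg/ml BSA and 0.01% Tween-20, 1nM USP1/UAF1 is exposed to compound for 15 min, then Ub-Rho (150nM final) is added and fluorescence is read over time.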

[22] = target: Luciferin 4-monooxygenase (Photinus pyralis) (UniProt P08659); assay: Biochemical firefly luciferase enzyme assay for NPC (AID 624030);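 further: purified P. pyralis luciferase at 10 nM with luciferin and ATP substrate; 0% = DMSO and -100% = full luciferase inhibition by PTC124 control; nearly all actives have a fitted effect of over 70% in size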
Sequence of Luciferin 4-monooxygenase (Photinus pyralis) (P08659 whole entry, looked up): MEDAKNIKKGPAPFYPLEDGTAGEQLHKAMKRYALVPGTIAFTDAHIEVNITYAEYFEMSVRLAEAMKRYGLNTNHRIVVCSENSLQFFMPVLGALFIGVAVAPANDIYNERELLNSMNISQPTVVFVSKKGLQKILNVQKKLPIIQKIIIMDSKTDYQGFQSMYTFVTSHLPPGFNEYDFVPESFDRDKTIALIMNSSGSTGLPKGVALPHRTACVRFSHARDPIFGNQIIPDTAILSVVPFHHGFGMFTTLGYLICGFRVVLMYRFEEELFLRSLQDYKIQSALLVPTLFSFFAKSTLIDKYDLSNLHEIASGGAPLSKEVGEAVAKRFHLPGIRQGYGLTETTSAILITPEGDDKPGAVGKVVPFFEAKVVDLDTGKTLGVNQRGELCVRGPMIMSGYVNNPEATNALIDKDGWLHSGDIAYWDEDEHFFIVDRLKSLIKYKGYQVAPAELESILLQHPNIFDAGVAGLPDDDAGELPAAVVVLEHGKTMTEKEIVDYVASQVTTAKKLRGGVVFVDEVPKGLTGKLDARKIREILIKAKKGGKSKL
Summary of the method: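 Purified P. pyralis luciferase at 10 nM in 50 mM Tris Acetate (final), luminescence read within 5 minutes of enzyme addition to compounds. Activity normalised to PTC124 versus DMSO; concentration-response curves classed by r2, magnitude and activity.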

[23] = S16 Schwann cell viability assay (CellTiter-Glo assay) (AID 624031);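 further: native untransfected S16 rat Schwann cells; cellular ATP luminescence as a viability measure; plate controls were DMSO-treated cells for no effect and cell-free wells for full effect; nearly all actives have a fitted effect of over 70% in size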
Summary of the method: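 Concentration-effect curves come from CellTiter-Glo luminescence of S16 rat Schwann cells after 24 h compound exposure. Each reading was normalized to DMSO wells (0%) and wells without cells, and curves were ranked by r2 and response magnitude.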

[24] = S16 Schwann cell PMP22 intronic element firefly luciferase assay (AID 624032);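 further: plate controls were DMSO for no effect and PTC124 positive control mean for full effect; nearly all actives have a fitted effect of over 30% in size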
Summary of the method: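 Rat S16 Schwann cells stably carrying firefly luciferase driven by a PMP22 intronic element, in 10% FBS, treated 24 h at 37 C. ONE-Glo luminescence normalized to PTC124 control and DMSO (0%); curves classed by r2, magnitude and activity.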

[25] = S16 Schwann cell PMP22 intronic element beta-lactamase assay (AID 624044; calls by dose curve;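 further: 0% = DMSO and -100% = potassium clavulanate positive control; nearly all actives have a fitted effect of over 15% in size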); conditions: S16 rat Schwann cells, PMP22 element beta-lactamase FRET, 24 h; ratio activity, negative = inhibition: at 38.3 µM (top of the series) unless noted
Summary of the method: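 Beta-lactamase reporter under a PMP22 intronic regulatory element in stable S16 rat Schwann cells; 24 h compound exposure. 460 nm blue signal normalized between DMSO (0%) and potassium clavulanate, with 535 nm FRET tracking viability; curves classed by r2 and response.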

[26] = qHTS profiling for inhibitors of Plasmodium falciparum proliferation (AID 504749);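 further: 0% = DMSO vehicle and full inhibition = artemisinin control; nearly all actives have a fitted effect of over 60% in size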; conditions: P. falciparum in erythrocytes, SYBR Green DNA, 72 h, at 28.7 µM (top of the series)
Summary of the method: (§1)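 SYBR Green fluorescence (ex 485 nm, em 535 nm) reports parasite DNA after 72 h compound exposure of infected red cells at 0.3% parasitemia, 2.5% hematocrit; signal normalized to 0.29 uM artemisinin and vehicle wells.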

3D7 = assay: as above; conditions: P. falciparum in erythrocytes, SYBR Green DNA, 72 h; series mostly up to 28.7 µM
Summary of the method: as §1

7G8 = assay: as above; conditions: P. falciparum in erythrocytes, SYBR Green DNA, 72 h; series mostly up to 12.8 µM
Summary of the method: as §1

AA1029 = assay: as above; conditions: P. falciparum in erythrocytes, SYBR Green DNA, 72 h; series mostly up to 28.7 µM
Summary of the method: as §1

AS120 = assay: as above; conditions: P. falciparum in erythrocytes, SYBR Green DNA, 72 h; series mostly up to 28.7 µM
Summary of the method: as §1

ATS189 = assay: as above; conditions: P. falciparum in erythrocytes, SYBR Green DNA, 72 h; series mostly up to 28.7 µM
Summary of the method: as §1

ATS95 = assay: as above; conditions: P. falciparum in erythrocytes, SYBR Green DNA, 72 h; series mostly up to 28.7 µM
Summary of the method: as §1

C2A = assay: as above; conditions: P. falciparum in erythrocytes, SYBR Green DNA, 72 h; series mostly up to 28.7 µM
Summary of the method: as §1

CP185 = assay: as above; conditions: P. falciparum in erythrocytes, SYBR Green DNA, 72 h; series mostly up to 28.7 µM
Summary of the method: as §1

CP191 = assay: as above; conditions: P. falciparum in erythrocytes, SYBR Green DNA, 72 h; series mostly up to 28.7 µM
Summary of the method: as §1

CP192 = assay: as above; conditions: P. falciparum in erythrocytes, SYBR Green DNA, 72 h; series mostly up to 28.7 µM
Summary of the method: as §1

CP194 = assay: as above; conditions: P. falciparum in erythrocytes, SYBR Green DNA, 72 h; series mostly up to 28.7 µM
Summary of the method: as §1

CP201 = assay: as above; conditions: P. falciparum in erythrocytes, SYBR Green DNA, 72 h; series mostly up to 28.7 µM
Summary of the method: as §1

CP203 = assay: as above; conditions: P. falciparum in erythrocytes, SYBR Green DNA, 72 h; series mostly up to 28.7 µM
Summary of the method: as §1

CP211 = assay: as above; conditions: P. falciparum in erythrocytes, SYBR Green DNA, 72 h; series mostly up to 28.7 µM
Summary of the method: as §1

CP215 = assay: as above; conditions: P. falciparum in erythrocytes, SYBR Green DNA, 72 h; series mostly up to 28.7 µM
Summary of the method: as §1

C[C@]12CC[C@H](OS(=O)(=O)O)CC1=CCC1C2CC[C@]2(C)C(=O)CC[C@@H]12 (some centres not stated)
inactive: Potency [1] | outcome [2] | Potency [3] | Potency [4] | Potency [5] | Potency [6] | Potency [7] | Potency [8] | Potency [9] | Potency [10] | outcome [11] | Potency [12] | Potency [13] | Potency [14] | Potency [15] | outcome [16] | Potency [17] | activation [18] 0.688% | outcome [19] | outcome [20] | Potency [21] | Potency [22] | Potency [23] | Potency [24] | Potency [25] | activity, negative = inhibition ([26]; parasite line A) -6.88% | activity, negative = inhibition ([26]; parasite line B) 5.59% | Potency (3D7) | Potency (7G8) | Potency (AA1029) | Potency (AS120) | Potency (ATS189) | Potency (ATS95) | Potency (C2A) | Potency (CP185) | Potency (CP191) | Potency (CP192) | Potency (CP194) | Potency (CP201) | Potency (CP203) | Potency (CP211) | Potency (CP215)
